Laboratory results reported in PubChem BioAssay (EPA / NIEHS).
Some structures have more than one record in an assay (separate samples or runs), and their calls can disagree. Active and inactive are the calls of the source. How the source made its calls: active means hit-call score of the fitted dose curve at least 0.9, where 1 is the maximum; inactive means score below 0.9.

Experiments:
[1] = read-out: Vascular cell adhesion molecule 1 (VCAM1), VCAM1 (gene 7412); assay: BSK_BF4T_VCAM1: BioMAP Diversity Plus: BF4T Assay for Vascular cell adhesion molecule 1 (VCAM1) Biomarker Activity (AID 2284249); conditions: primary human bronchial epithelial cells with fibroblasts
Procedure, shortened: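 Cell-surface VCAM-1 quantified by ELISA after 24 h chemical exposure of human bronchial epithelial/dermal fibroblast co-cultures, with SRB staining in parallel wells for cytotoxicity; DMSO baseline, positive-direction fitting.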

[2] = read-out: Collagen I, COL1A1 (gene 1277); assay: BSK_hDFCGF_CollagenI: BioMAP Diversity Plus: hDFCGF Assay for Collagen I Biomarker Activity (AID 2284250); conditions: primary human foreskin fibroblasts
Procedure, shortened: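 Collagen I quantified by ELISA 24 h after chemical dosing of human dermal fibroblast primary cells, with parallel SRB staining (0.1%, TCA-fixed, 560 nm) for overt cytotoxicity.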

[3] = read-out: Interferon-inducible T-cell alpha chemoattractant (ITAC), CXCL11 (gene 6373); assay: BSK_hDFCGF_ITAC: BioMAP Diversity Plus: hDFCGF Assay for Interferon-inducible T-cell alpha chemoattractant (ITAC) Biomarker Activity (AID 2284251); conditions: primary human foreskin fibroblasts
Procedure, shortened: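 Chemical dosing of primary human foreskin fibroblast cultures preceded ELISA measurement of I-TAC at 24 h. Response was analysed in the positive direction using DMSO as baseline, while parallel SRB staining measured cytotoxicity.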

[4] = read-out: Plasminogen activator inhibitor-1 (PAI1), SERPINE1 (gene 5054); assay: BSK_KF3CT_PAI1: BioMAP Diversity Plus: KF3CT Assay for Plasminogen activator inhibitor-1 (PAI1) Biomarker Activity (AID 2284252); conditions: primary human keratinocytes with fibroblasts
Procedure, shortened: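 PAI-1 levels quantified by ELISA after 24 h compound exposure of primary human skin keratinocytes co-cultured with fibroblasts. Activity is the gain relative to DMSO; cytotoxicity tracked in parallel cultures via SRB staining.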

[5] = read-out: Monocyte Chemoattractant Protein-1 (MCP1), CCL2 (gene 6347); assay: BSK_IMphg_MCP1: BioMAP Diversity Plus: IMphg Assay for Monocyte Chemoattractant Protein-1 (MCP1) Biomarker Activity (AID 2284253); conditions: primary human endothelial cells with macrophages
Procedure, shortened: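 ELISA readout of MCP-1 at 24 hours in IMphg co-cultures of venular endothelial cells and macrophages, normalised to DMSO; parallel cultures stained with sulforhodamine B for overt cytotoxicity.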

[6] = read-out: Interleukin-8 (IL8), CXCL8 (gene 3576); assay: BSK_KF3CT_IL8: BioMAP Diversity Plus: KF3CT Assay for Interleukin-8 (IL8) Biomarker Activity (AID 2284254); conditions: primary human keratinocytes with fibroblasts
Procedure, shortened: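 IL-8 read-out: ELISA, 24 h post-dose, human skin primary co-culture (keratinocytes + foreskin fibroblasts). DMSO = baseline; positive-direction fit.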

[7] = read-out: Macrophage Inflammatory Protein-1 Alpha (MIP1a), CCL3 (gene 6348); assay: BSK_IMphg_MIP1a: BioMAP Diversity Plus: IMphg Assay for Macrophage Inflammatory Protein-1 Alpha (MIP1a) Biomarker Activity (AID 2284255); conditions: primary human endothelial cells with macrophages
Procedure, shortened: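 MIP-1a protein levels were quantified by ELISA after 24 h treatment of human endothelial cell–macrophage co-cultures, compared with DMSO. Parallel cultures were fixed with TCA and stained with 0.1% SRB to gauge overt cytotoxicity.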

[8] = read-out: Plasminogen activator inhibitor-1 (PAI1), SERPINE1 (gene 5054); assay: BSK_MyoF_PAI1: BioMAP Diversity Plus: MyoF Assay for Plasminogen activator inhibitor-1 (PAI1) Biomarker Activity (AID 2284256); conditions: primary human lung fibroblasts;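 further: PAI-1 protein level measured by ELISA in fibroblast cultures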
Procedure, shortened: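 MyoF lung fibroblasts, human primary; compound 24 h; PAI-1 ELISA; positive-direction fit vs DMSO baseline; parallel SRB total-protein staining for cytotoxicity.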

CD69, CD69 (gene 969) = assay: BSK_IMphg_CD69: BioMAP Diversity Plus: IMphg Assay for CD69 Biomarker Activity (AID 2284257); conditions: primary human endothelial cells with macrophages
Procedure, shortened: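 Readout is ELISA for CD69 in primary human venular endothelial cell/macrophage co-culture, taken at 24 h post-dosing. SRB staining of parallel cultures gauged overt cytotoxicity; signal increase versus DMSO defined activity.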

[9] = read-out: Eotaxin 3, CCL26 (gene 10344); assay: BSK_BF4T_Eotaxin3: BioMAP Diversity Plus: BF4T Assay for Eotaxin 3 Biomarker Activity (AID 2284258); conditions: primary human bronchial epithelial cells with fibroblasts
Procedure, shortened: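 ELISA measurement of Eotaxin-3 after 24 h chemical exposure in a bronchial epithelial/dermal fibroblast co-culture, with DMSO as baseline. Parallel SRB staining (0.1% SRB after 10% TCA fixation, 560 nm) flagged overt cytotoxicity.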

[10] = read-out: Intercellular Adhesion Molecule 1 (ICAM1), ICAM1 (gene 3383); assay: BSK_BF4T_ICAM1: BioMAP Diversity Plus: BF4T Assay for Intercellular Adhesion Molecule 1 (ICAM1) Biomarker Activity (AID 2284260); conditions: primary human bronchial epithelial cells with fibroblasts
Procedure, shortened: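 ICAM-1 levels measured by ELISA after 24 h chemical treatment of bronchial epithelial cell/dermal fibroblast co-cultures, read against DMSO baseline. Overt cytotoxicity checked in parallel cultures by sulforhodamine B staining.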

[11] = read-out: Interleukin-8 (IL8), CXCL8 (gene 3576); assay: BSK_MyoF_IL8: BioMAP Diversity Plus: MyoF Assay for Interleukin-8 (IL8) Biomarker Activity (AID 2284261); conditions: primary human lung fibroblasts
Procedure, shortened: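 Lung fibroblasts (human primary) → chemical exposure → 24 h → IL-8 measured by ELISA. Signal increase scored versus DMSO control.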

CD90, THY1 (gene 7070) = assay: BSK_BF4T_CD90: BioMAP Diversity Plus: BF4T Assay for CD90 Biomarker Activity (AID 2284262); conditions: primary human bronchial epithelial cells with fibroblasts
Procedure, shortened: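 CD90 levels by ELISA after 24 h treatment of human bronchial epithelial cell/dermal fibroblast cultures, analysed versus DMSO. Overt cytotoxicity checked in parallel cultures by sulforhodamine B staining.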

[12] = read-out: Interleukin-8 (IL8), CXCL8 (gene 3576); assay: BSK_BF4T_IL8: BioMAP Diversity Plus: BF4T Assay for Interleukin-8 (IL8) Biomarker Activity (AID 2284263); conditions: primary human bronchial epithelial cells with fibroblasts
Procedure, shortened: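 Human bronchial epithelial cells with dermal fibroblasts co-culture; IL-8 measured by ELISA 24 hours after dosing, fitted vs DMSO. Cytotoxicity tracked in parallel cultures by SRB total-protein staining.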

[13] = read-out: Interleukin-1 alpha (IL1a), IL1A (gene 3552); assay: BSK_BF4T_IL1a: BioMAP Diversity Plus: BF4T Assay for Interleukin-1 alpha (IL1a) Biomarker Activity (AID 2284264); conditions: primary human bronchial epithelial cells with fibroblasts
Procedure, shortened: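 ELISA read-out of IL-1α from bronchial epithelial cell/dermal fibroblast co-cultures 24 h after compound addition. Increases scored against DMSO negative control. Cytotoxicity monitored by sulforhodamine B staining of parallel cultures.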

Decorin, DCN (gene 1634) = assay: BSK_MyoF_Decorin: BioMAP Diversity Plus: MyoF Assay for Decorin Biomarker Activity (AID 2284265); conditions: primary human lung fibroblasts
Procedure, shortened: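 ELISA readout of decorin, 24 h post-dosing; primary human lung fibroblast (MyoF) culture; gain-of-signal fit vs DMSO baseline.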

[14] = read-out: Matrix Metallopeptidase 1 (MMP1), MMP1 (gene 4312); assay: BSK_MyoF_MMP1: BioMAP Diversity Plus: MyoF Assay for Matrix Metallopeptidase 1 (MMP1) Biomarker Activity (AID 2284268); conditions: primary human lung fibroblasts
Procedure, shortened: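 Cells: human lung fibroblasts. Exposure: 24 h chemical dosing. Detection: ELISA for MMP1. Analysis: upward fitting against DMSO negative control.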

[15] = read-out: TIMP metallopeptidase inhibitor 1 (TIMP1), TIMP1 (gene 7076); assay: BSK_MyoF_TIMP1: BioMAP Diversity Plus: MyoF Assay for TIMP metallopeptidase inhibitor 1 (TIMP1) Biomarker Activity (AID 2284269); conditions: primary human lung fibroblasts
Procedure, shortened: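 ELISA read-out of TIMP-1 from primary human lung fibroblast cultures 24 h after compound dosing; gain of signal relative to DMSO vehicle baseline defines activity.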

[16] = read-out: Matrix Metallopeptidase 1 (MMP1), MMP1 (gene 4312); assay: BSK_BF4T_MMP1: BioMAP Diversity Plus: BF4T Assay for Matrix Metallopeptidase 1 (MMP1) Biomarker Activity (AID 2284270); conditions: primary human bronchial epithelial cells with fibroblasts
Procedure, shortened: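 MMP-1 quantified by ELISA in primary human bronchial epithelial/dermal fibroblast co-cultures, 24 hours post-dosing, with DMSO as baseline; parallel sulforhodamine B staining (560 nm) tracks overt cytotoxicity.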

[17] = read-out: Tissue plasminogen activator (tPA), PLAT (gene 5327); assay: BSK_BF4T_tPA: BioMAP Diversity Plus: BF4T Assay for Tissue plasminogen activator (tPA) Biomarker Activity (AID 2284272); conditions: primary human bronchial epithelial cells with fibroblasts
Procedure, shortened: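 tPA level quantified by ELISA at 24 h post-treatment in bronchial epithelial/dermal fibroblast co-cultures, gain of signal scored against DMSO baseline. Parallel cultures stained with 0.1% SRB (560 nm) to flag overt cytotoxicity.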

Measured: AC50

O=S(=O)(O)CCC(F)(F)C(F)(F)C(F)(F)C(F)(F)C(F)(F)C(F)(F)F
active: [3] 1380 nM
inactive: [1] | [2] | [3] | [4] | [5] | [6] | [7] | [8] | CD69, CD69 (gene 969) | [9] | [10] | [11] | CD90, THY1 (gene 7070) | [12] | [13] | Decorin, DCN (gene 1634) | [14] | [15] | [16] | [17]

O=C(Cl)C(F)(F)C(F)(F)C(F)(F)C(=O)Cl
inactive: all assays above

OCCC(F)(F)C(F)(F)C(F)(F)C(F)(F)F
inactive: all assays above

FC(F)=C(F)C(F)(F)C(F)(F)C(F)(F)C(F)(F)C(F)(F)C(F)(F)F
inactive: all assays above

FC(F)C(F)(F)COCC1CO1 (stereo unspecified)
inactive: all assays above

S=P(N1CC1)(N1CC1)N1CC1
inactive: [8] | [11] | Decorin, DCN (gene 1634) | [14] | [15]
